Screening results as filed in PubChem BioAssay.
A selection: hits, their analogues and other compounds. The true share with any hit is near 7.3%.
HEK293 viab: cell viability loss counter-screen; HEK-293-SNCA-luc viability, GF-AFC fluorescence, 24 h; Potency, µM (top dose mostly 57.1 µM), for inactives: at the top dose activity change, negative = cytotoxicity, actives largely listed as cytotoxic; 150,000 tested, 0.12% active; AID 1671193;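 further: potency means the concentration at half of the fitted maximal effect; 0% = DMSO-treated cells and -100% = medium-only wells without cells; nearly all actives have a fitted effect of over 30% in size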
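HEK-293-SNCA-luc cells (1500/well) plated 24 h, then exposed 24 h to a dilution series; GF-AFC added 30 min at 37C, fluorescence 405/540 nm; normalised to medium-only and DMSO wells, Hill fit.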
HEK293 tox: cytotoxic compounds in HEK 293 cells | HEK 293 viability, ATP luminescence (CellTiter-Glo), 48-72 h | Potency, µM (titrated, usually from 115 µM), for inactives: at the highest dose activity change, negative = cytotoxicity, most hits filed as inhibitors | 94,000 tested, 6.6% active | AID 1345083; further: potency means the concentration at half of the fitted maximal effect; nearly all actives have a fitted effect of over 60% in size
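Luminescence from cellular ATP, measured with CellTiter-Glo, indicates HEK 293 viability. Cells plated at 250 cells/well are treated with compound for 48 or 72 hr at 37 degree Celsius before reagent addition.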
SNCA expr inh: reduces expression of the alpha-synuclein gene. HEK-293 SNCA-luciferase knock-in, luminescence, 24 h. Potency, µM (series often up to 57.2 µM), for inactives: at the highest dose activity change, negative = inhibition, actives largely listed as inhibitors. 140,000 tested, 0.17% active;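 further: potency means the concentration at half of the fitted maximal effect; plate controls were DMSO cells for no effect and cell-free wells for full effect; nearly all actives have a fitted effect of over 45% in size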
NIH3T3 tox: kills NIH 3T3 cells | NIH 3T3 viability, CellTiter-Glo ATP luminescence, 48-72 h | Potency, µM (top dose mostly 96.7 µM), for the others: at the highest dose activity change, negative = cytotoxicity, actives largely listed as inhibitors | 94,000 tested, 4.3% active; further: potency means the concentration at half of the fitted maximal effect; nearly all actives have a fitted effect of over 55% in size
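Mouse fibroblast NIH 3T3 cells, 400 per well, received compound via pintool and were incubated for 48 or 72 hr prior to CellTiter-Glo ATP luminescence measurement.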
FLuc inh: inhibitors of firefly (Photinus pyralis) luciferase; Potency, µM (top dose mostly 115 µM), most hits filed as inhibitors; P08659; purified P. pyralis luciferase, luminescence, biochemical; 76,000 tested, 2.5% active; AID 1347043; further: potency means the concentration at half of the fitted maximal effect; nearly all actives have a fitted effect of over 65% in size
Target sequence (P08659 whole entry, looked up): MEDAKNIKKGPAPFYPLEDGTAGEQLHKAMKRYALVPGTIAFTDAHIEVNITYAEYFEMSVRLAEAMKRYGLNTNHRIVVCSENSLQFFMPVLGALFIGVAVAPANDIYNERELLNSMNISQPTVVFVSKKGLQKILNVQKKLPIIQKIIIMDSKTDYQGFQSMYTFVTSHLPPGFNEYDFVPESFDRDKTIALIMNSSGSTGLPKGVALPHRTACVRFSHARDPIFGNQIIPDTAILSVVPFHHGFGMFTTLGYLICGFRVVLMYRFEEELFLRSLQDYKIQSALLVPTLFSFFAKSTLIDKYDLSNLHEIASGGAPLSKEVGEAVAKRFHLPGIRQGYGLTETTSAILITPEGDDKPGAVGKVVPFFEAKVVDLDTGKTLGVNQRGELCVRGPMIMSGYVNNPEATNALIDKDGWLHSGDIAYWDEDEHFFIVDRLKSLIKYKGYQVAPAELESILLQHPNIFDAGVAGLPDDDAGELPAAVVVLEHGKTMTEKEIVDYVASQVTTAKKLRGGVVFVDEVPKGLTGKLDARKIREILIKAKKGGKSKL
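Luminescence read by CCD imaging after purified firefly luciferase (10nM final) was added to substrate buffer holding 10uM D-luciferin and 10uM ATP, pH 7.5, pre-dosed with compound.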
IP6K1 inhibitor: inhibitors of human IP6K1. activity change, % (series mostly up to about 58 µM). IP6K1 kinase, ADP-Glo luminescence, 2 h; hits give low values. AID 1645851. 140,000 tested, 0.81% active; in the data active means activity change below about -25%
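ADP-Glo luminescence measures ADP made by human IP6K1 during a 2 h RT reaction with ATP/IP6 (mix at 1.3 mM/130 uM); top library doses 57.5 and 19.1 uM final.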
Starred values were filed as active, the others as inactive; i = inactive; ? = inconclusive; . = no result given; [ ] = dose if it differs, or a comment. Unless noted, the call rests on the fitted dose curve; in most records, active means well fitted curve in the direction sought with a large enough effect; inconclusive means small, poorly fitted or top-dose-only effect, or another doubt; inactive means no such curve, though single readings can be large; an effect the other way counts as inactive or inconclusive. Unless noted, on the % scale 0 is the no-effect control and ±100 the full control effect.

SMILES	HEK293 viab	HEK293 tox	SNCA expr inh	NIH3T3 tox	FLuc inh	IP6K1 inhibitor
O=C(c1ccc2c(c1)OCO2)N1CCC2(CC1)N(c1ccccc1)C(=O)CS2(=O)=O	4.9%	2.6%	27.1%	1.1%	i	0.6
COC1CCN(C(=O)c2ccnc(-c3nnc4ccc(N(C)c5ccccc5)nn34)c2)CC1	5.8%	?	-25.7%	3.55µM*	i	-2.1
Nc1nc(C2CC(O)C2)cc(N2CCCN(C(=O)c3ccoc3)CC2)n1 (configuration not stated)	-28.5%	-0.3%	-4.5%	3.9%	i	19.6
O=C1CN(C(=O)c2csc3nc(-c4ccc(C(F)(F)F)cc4)cn23)CCCN1	-5.8%	44.7µM*	8.2%	?	7.94µM*	-6.1
Cc1cc(CN2CCc3nc(C(C)C)nc(-c4ccc(Cl)cc4)c3CC2)no1	-14.7%	?	-19.7%	?	.	1.2
CN1CCC(Cn2ccc3c(N4CCOCC4)nc(-c4cccc5[nH]ncc45)cc32)CC1	-19.4%[87.6 µM]	?	-26.2%[87.6 µM]	44.7µM*	i	-11.8
Cn1ncc2c(C(=O)NCc3ccc4c(c3)OCO4)cc(-c3ccccc3C(F)(F)F)nc21	.	35.5µM*	.	?	.	21.3
CC(C)CNC(=O)c1cc(-c2ccsc2)nc2c1cnn2C	4.8%[87.6 µM]	70.8µM*	7.5%[87.6 µM]	?	.	-5.5
CCOC(=O)C1(Cc2ccc(Cl)cc2)CCN(C(=O)c2cc(C)oc2C)CC1	?	20µM*	-28.9%	25.1µM*	i	1.9
Cc1nc(-c2cnccn2)n(CC(=O)Nc2ccc3c(c2)OCO3)c(=O)c1C	-9.8%	-17.4%	-5.7%	0.5%	i	-0.8
C=CCOc1c(OC)ccc2c1CN(CC1CC1)C(=O)CCN2C[C@@H](O)COCc1ccccc1	.	44.7µM*	.	?	.	-13.2
O=C(NCCc1ccc(Cl)cc1)c1ccc2c(c1)nc1n2CCOC1	2.3%	.	84.9%	.	.	1.4
CN(CC1CCOCC1)C(=O)c1ccccc1Cl	0.1%	-10.6%	-7.9%	i	i	13.1
C=CCn1cc2c3c(cccc31)[C@H](CC(C)C)N[C@H](C(=O)NCCOC)C2	-13.3%[87.6 µM]	56.2µM*	-23.7%[87.6 µM]	89.1µM*	?	10.6
O=C(NCc1cccc(F)c1)C1CCN(Cc2ccccc2-c2ccccc2F)CC1	.	39.8µM*	.	?	.	27.7
COc1ccccc1Nc1cnc2ccc(-c3ccc(F)cc3)nn12	-17.0%[87.6 µM]	70.8µM*	?	?	i	-6.6
Cc1ccsc1CN1CCOc2cc([S+](=O)([O-])Nc3ccccc3)ccc2C1	-18.8%[87.6 µM]	63.1µM*	-27.9%[87.6 µM]	44.7µM*	i	-6.7
CCCc1noc(-c2cn(C3CCN(C(=O)c4cc(F)cc(F)c4)CC3)nn2)n1	?	?	12.2%	-24.6%	i	26.1
COc1ccccc1C(=O)N1CCC(n2cc(-c3nc(-c4ccccc4)no3)nn2)C1 (configuration not stated)	-20.9%	28.2µM*	-23.7%	?	31.6µM*	7.9
Cc1nn2c(c1-c1ccccc1C(C)C)N(C(=O)c1cc3ccccc3n1C)CCC2	35.5µM*	50.1µM*	?	22.4µM*	i	5.9
COCCn1c(C)cnc1CCNC(=O)C1(c2ccc(OC)cc2)CC1	10.5%	-7.7%	-2.2%	-16.2%	i	-13.2
CN(Cc1ccccc1)C(=O)c1ccnc(-c2nnc3ccc(Nc4ccccc4)nn23)c1	?	20µM*	-12.0%[87.6 µM]	?	i	6.1
CCc1cccc2c(C(CC(=O)N3CCCCC3)c3cccc(C)c3)c[nH]c12 (configuration not stated)	2.8%	?	10.9%	-29.5%	i	10.3
O=C1[C@@H]2C[C@@H](CN2Cc2ccc(Cl)cc2)Oc2ccccc2N1Cc1ccccc1	-19.5%[87.6 µM]	63.1µM*	?	31.6µM*	i	6.6
CC(C)(C)c1cc(C[C@H]2CNCC[C@H]2CC(=O)N2CCCCC2)no1	2.5%[87.6 µM]	?	24.3%[87.6 µM]	-23.0%[174 µM]	i	3.2
SMILES	HEK293 viab	HEK293 tox	SNCA expr inh	NIH3T3 tox	FLuc inh	IP6K1 inhibitor
O=C(CCCc1ccccc1)N1CCCCCC1c1nc(C2CC2)no1 (configuration not stated)	-16.5%	50.1µM*	-35.9%	?	i	7.4
CS(=O)(=O)CCN1CCN(C(=O)c2cccc(-c3ncc[nH]3)c2)CC1	-12.6%	-15.2%	-18.8%	-11.2%	i	7.5
O=C(NC1CCCC1)C1CCCN(Cc2cccc(-c3ccc(F)cc3F)c2)C1 (configuration not stated)	-23.9%	39.8µM*	-21.4%	39.8µM*	.	-7.4
CC(C(=O)NCc1ccccc1)N1C(=O)COc2ccc(C(=O)COc3ccc(Cl)cc3)cc21 (configuration not stated)	0.1%	89.1µM*	1.5%	?	i	-1.3
COc1cccc(-c2cn3cc(C(=O)NCC(F)(F)F)nc3s2)c1	5.0%	?	89.2%	?	.	-3.2
CCOc1cc(C(=O)N2CCC(Cc3nc(-c4ccc(F)cc4)no3)CC2)cc(OCC)c1OCC	-24.4%	35.5µM*	?	31.6µM*	i	17.9
CCN1CCN(C(=O)C2CCc3ncc(-c4ccc(F)cc4)n3C2)CC1 (configuration not stated)	-6.2%	-16.8%	26.4%	-23.5%	i	5.7
O=C1Nc2ccccc2CC12CCCN(Cc1ccccc1)C2 (configuration not stated)	-0.9%[87.6 µM]	-23.6%[172 µM]	-3.0%[87.6 µM]	-12.1%[138 µM]	.	-13.1
c1ccc2sc([C@H]3CCN(CC4CCCCC4)C3)nc2c1	-1.8%[87.6 µM]	?	51.0%[87.6 µM]	?	i	11.6
CCc1nn(-c2ccc(F)cc2)c(Oc2ccccc2)c1CCC(=O)N1CCCC1	-21.2%	44.7µM*	-9.8%	?	i	7.3
COCCn1ncc(N2CCCC(CC(=O)NCc3cccs3)C2)cc1=O (configuration not stated)	3.3%	3.4%	14.1%	i	i	13.6
O=C(NC1CCN(c2cc(-c3ccc(Cl)cc3)[nH]n2)CC1)c1ccc(F)cc1F	10.1%	?	-6.4%	-21.8%	i	15.8
COc1ccc(-c2noc(-c3nc(-c4ccccn4)no3)n2)cc1	5.4%	8.8%	30.0%	i	i	9.6
Cc1nc(C(=O)N2CCOc3c(O)cc(-c4cccc(Cl)c4)cc3C2)c(C)o1	-8.6%	39.8µM*	2.3%	?	i	6.4
